IL1B secr inh: inflammasome signaling inhibition, IL-1 beta readout; THP-1 LPS/ATP IL-1B secretion, AlphaLISA, 16 h; stronger effect = lower value; activity change, % at 57.5 µM; actives 4.7% (n = 360,000); AID 743279; in the data active = activity change below about -50%; inconclusive = mostly about -30% to -49%
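Secreted IL-1B measured by AlphaLISA bead assay after 16 h compound exposure of THP-1 cells; compounds (final up to 57.5 uM) added 1 h before LPS (250 ng/mL) and ATP (1.25 mM) stimulation; lower signal means less secretion.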
HT1080 IDH1KD tx: kills HT-1080 cells with IDH1 knockdown; HT-1080 IDH1 knockdown viability, ATP luminescence, 48 h; Potency, µM (highest dose often 46.1 µM), hits mostly cytotoxic; actives 2% (n = 360,000)
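Assay cells: HT-1080 with IDH1 knockdown, 750 per well, RPMI/5% FBS. Exposure: 48 h at 37 °C following 2 h pre-incubation. Read: CellTiter-Glo luminescence; fitted concentration-response, curve class assigned.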
HT1080NT lethal: kills 2HG-producing HT-1080-NT fibrosarcoma cells. HT-1080-NT fibrosarcoma viability, CellTiter-Glo ATP luminescence, 48 h. Potency, µM (series often up to 46.1 µM), usual class: cytotoxic. actives 1.6% (n = 360,000). AID 686970;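 also: NT is the 2HG producing partner of a matched IDH1 knockdown line; nearly all actives have a fitted effect of over 55% in size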
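Viability of the 2HG-overproducing fibrosarcoma line after 48 hours of compound exposure at 37 degrees C was determined by luminescence with CellTiter-Glo, and concentration-effect curves were then fitted and categorized.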
DT40 TDP1 CPT: DT40-hTDP1 cell growth loss with CPT; chicken DT40 Tdp1-/-;hTDP1 cells + 20 nM CPT, ATP luminescence, 48 h; Potency, µM (top dose mostly 46.2 µM), usual class: inhibitors; actives 12% (n = 420,000); AID 686979; also: nearly all actives have a fitted effect of over 55% in size
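Cell growth measured by CellTiter-Glo luminescence after a minimum 48 h, 37 C compound exposure with 20 nM CPT in Tdp1-knockout DT40 cells stably expressing hTDP1, seeded 400/well; qHTS titration format.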
TDP1 cell noCPT: qHTS for Inhibitors of human tyrosyl-DNA phosphodiesterase 1 (TDP1): qHTS in cells in absence of CPT; DT40 Tdp1-/- hTDP1 cells, no CPT, ATP luminescence, 48 h; Potency, µM (doses to about 46.2 µM), usual class: inhibitors; actives 15% (n = 420,000); AID 686978, 2013; also: nearly all actives have a fitted effect of over 55% in size
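Compound effects on proliferation are scored in DT40 Tdp1-/-;hTDP1 cells in the absence of CPT. ATP levels (CellTiter-Glo luminescence) are recorded after a ≥48 hr, 37 °C incubation.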
Hits are given with their value; n = inactive; u = inconclusive; x = no result shown; [ ] = dose if it differs, or a comment. Only some compounds are listed: those with a hit (about 19% of all), similar ones and a draw of the others. Unless noted, calls follow the shape of the dose curve; as a rule, active = well fitted curve in the direction sought with a large enough effect; inconclusive = small, poorly fitted or top-dose-only effect, or another doubt; inactive = no such curve, though single readings can be large; an effect the other way counts as inactive or inconclusive.

SMILES | IL1B secr inh | HT1080 IDH1KD tx | HT1080NT lethal | DT40 TDP1 CPT | TDP1 cell noCPT
O=C(Nc1ccccc1Cl)C1CCCN(S(=O)(=O)c2cccc3cccnc23)C1 (centres undefined) | n | n | n | u | u
Cc1onc(-c2ccccc2Cl)c1C(=O)Oc1cccc2cccnc12 | n | 23.1µM | n | 4.11µM | 2.91µM
Cc1ccc(N2C(=N)/C(=C3/Nc4ccccc4S3)C(c3ccccc3)C2=O)cc1 (centres undefined) | n | n | n | u | 4.6µM
Cc1ccc(Cn2c(C(C)Nc3nc(-c4ccc(F)cc4)cs3)nc3cc(C(F)(F)F)ccc32)cc1 (centres undefined) | n | n | n | 21µM | u
O=c1[nH]c(=O)n(C2CCCO2)cc1F (centres undefined) | n | n | n | n | n
Cc1ccc(S(=O)(=O)NOCc2ccccc2)cc1 | n | n | n | n | u
COc1ccc(C=CC(=O)c2c(OC)cc(OC)c(OC)c2O)cc1 | -62.7 | u | n | u | u
CCCSC1=C(C#N)C(c2ccc(OC)cc2)C2=C(CC(C)(C)CC2=O)N1 (centres undefined) | n | u | u | 5.17µM | 4.11µM
Cc1cc(C(=O)N/N=C/c2cc([N+](=O)[O-])ccc2O)c2ccccc2n1 | n | u | u | 5.17µM | 4.61µM
Cc1ccccc1C(=O)NCC(c1cccnc1)N1CCc2ccccc21 (centres undefined) | x | x | x | u | 18.4µM
CC(C)C(c1nnnn1C1CCCC1)N(C)C1CCCCC1 (centres undefined) | n | n | n | u | u
Nn1cnnc1N/N=C/c1cccc(Cl)c1Cl | n | 18.4µM | u | n | n
O=[N+]([O-])c1ccc(Oc2cccc(F)c2)c2ccncc12 | n | n[9.24 µM] | u | u | u
CCCc1[nH]n(-c2nc3ccccc3s2)c(=O)c1C=NCC(C)C | -58 | n | n | u | 23µM
Cc1ccc(Nc2nc(N)c([N+](=O)[O-])c(NCCO)n2)cc1C | n | n | n | n | n
O=C(Nc1ccc(Cl)c([N+](=O)[O-])c1)ONC1=NCCCCC1 | -53 | n | n | u | 13µM
O=C(N1CCOCC1)N1CCN(CC(O)COc2ccc3ccccc3c2)CC1 (centres undefined) | n | n | n | n | n
C1CCC(C23CC4CC(CC(C4)C2)C3)NC1 (centres undefined) | n | n | n | n | n
CCCCOc1ccccc1C(=O)N(Cc1sccc1C)C1CCS(=O)(=O)C1 (centres undefined) | x | x | x | u | 20.6µM
CCCOc1cccc(C(=O)N(Cc2sccc2C)C2CCS(=O)(=O)C2)c1 (centres undefined) | x | x | x | u | 13µM
N/C(=N\C(=S)Nc1ccc2c(c1)OCO2)c1ccccc1 | n | n | n | u | u
CCOC(=O)C1CCN(C(=O)c2ccc3c(c2)sc2nc(-c4ccccc4)cn23)CC1 | x | x | x | 6.5µM | 23µM
O=C(c1ccco1)N1CCC(c2nc3c(nnn3Cc3ccc(F)cc3)c(=O)[nH]2)CC1 | n | n | n | n | n
Cc1ccc(C(=O)O/N=C(\N)Cc2cccs2)cc1[N+](=O)[O-] | n | n | n | n | n
O=C(Cn1ccn(-c2ccc(F)cc2)c(=O)c1=O)Nc1ccc(F)cc1 | x | x | x | n | n
SMILES | IL1B secr inh | HT1080 IDH1KD tx | HT1080NT lethal | DT40 TDP1 CPT | TDP1 cell noCPT
Cc1ccc2nc(Cl)c(C3CC(c4cccs4)=NN3C(=O)CCC(=O)O)cc2c1 (centres undefined) | n | n | n | n | 5.17µM
CCN(CC)C(=N)/C(C#N)=N/Nc1ccc(C)cc1 | -54 | n | n | n | n
O=C1CCC(C(=O)N2CCCCCC2)CN1CCc1ccc(Cl)cc1 (centres undefined) | n | n | n | n | n
O=C(O)c1ccc2c(ccc3nn(-c4ccc(/C=C/c5ccc(-n6nc7ccc8cc(C(=O)O)ccc8c7n6)cc5[S+](=O)([O-])[O-])c([S+](=O)([O-])[O-])c4)nc32)c1 | x | x | x | n | n
COc1ccc(-c2[nH]c(-c3ccc(OC)c(OC)c3)nc2SCC(=O)Nc2ccccc2)cc1 | x | x | x | 16µM | u
Cc1ccc(N(Cc2ccccc2)C(=O)c2ccc(C)c(S(=O)(=O)N3CCOCC3)c2)cc1 | n | n | n | u | u
O=c1cc(CN2CCN(Cc3ccccc3)CC2)c2cc3c(cc2o1)CCC3 | -69.3 | n | n | u | 18.4µM
CCCc1nnc(NC(=O)CCC(=O)Nc2ccc(F)cc2)s1 | n | n | n | n | n
Cc1nn(-c2ccccc2)c2sc(C(=O)N3CCCCC3)cc12 | n | n | n | u | u
CC(C)(C)c1ccc(-c2nnc(SCC(=O)NC3CCS(=O)(=O)C3)n2N)cc1 (centres undefined) | n | n | n | n | n
CCCCn1c(N)c(N(CCC(C)C)C(=O)COC(=O)Cc2ccc(Cl)cc2)c(=O)[nH]c1=O | u | n | n | u | n
O=C(COc1ccccc1)Nc1ccccc1Cl | n | n | n | n | n
COc1ccc(-c2c(C#N)c(SCC(=O)c3cc4ccccc4oc3=O)nc(C)c2C(=O)Nc2ccccc2)cc1 | n | n | n | u | u
CC(C)COc1ccc(C(=O)OCCN2CCCCC2)cc1 | n | n | u | n | n
Cn1ncc2c1NC(c1ccc(F)cc1)SCC2=O (centres undefined) | n | n | n | n | n
Cc1nnc(NC(=O)c2ccc(Br)o2)s1 | n | n | n | n | n
COc1ccc(-c2cc(C(F)(F)F)n3ncc(C(=O)N4CCCCC4c4cccnc4)c3n2)cc1 (centres undefined) | n | n | n | 16µM | u
CC1c2[nH]c3ccccc3c2CCN1C(=O)Nc1ccccc1 (centres undefined) | n | u | u | 23µM | 23µM
CC1(C)C2CCC(C2)C1(C)NC(=O)CNCC1CCCCC1 (centres undefined) | -78.2 | n | n | n | u
COc1ccc(-c2cc(C(F)(F)F)nc(S(=O)(=O)CCCC(=O)Nc3cc(C)on3)n2)cc1OC | -110.2 | 20.6µM | 16.4µM | 0.731µM | 1.16µM
O=C(Nc1ccc(Cl)cc1)Nc1ccon1 | n | n | n | 18µM | 15µM
CCOc1cccc2sc(N3CCN(C(=O)c4ccco4)CC3)nc12 | x | x | x | 14.6µM | 16.4µM
CCCCC[C@@H](/C=C/C1C(=O)C=C[C@H]1C/C=C\CCCC(=O)O)OC(C)=O (some centres undefined) | -77 | n | n | 21µM | 23µM
CC1(C)SC(=S)N(/N=C/c2ccccc2O)C1N(O)C(=O)Nc1ccccc1 (centres undefined) | u | u | 18.4µM | 11.6µM | 16.4µM
Cc1ccc(C(=O)N/C(=C\c2cn(C)c3ccccc23)C(=O)NCCCN2CCOCC2)cc1 | n | n | n | n | n
SMILES | IL1B secr inh | HT1080 IDH1KD tx | HT1080NT lethal | DT40 TDP1 CPT | TDP1 cell noCPT
CNS(=O)(=O)c1ccc(NCC2COc3ccccc3O2)c([N+](=O)[O-])c1 (centres undefined) | n | n | n | u | u
COc1ccc(N/N=C(/C#N)S(=O)(=O)c2nsc(C)c2C#N)cc1 | n | n | n | n | u
Cc1ccc(OCC(=O)Nc2ccc([N+](=O)[O-])cc2)cc1 | n | n | n | n | n
Cc1cc2c(cc1C)C(=O)C(Br)=C(N)C2=O | n | n | n | 26µM | 16µM
COc1ccc(-c2nc(CS(=O)(=O)CC(=O)Nc3ccc(Cl)cc3)c(C)o2)cc1 | n | u | u | 10µM | 21µM
CSc1ccc(/C=C2/C(C)=C(CC(=O)O)c3cc(F)ccc32)cc1 | x | x | x | n | n

Screening data: PubChem BioAssay, National Center for Advancing Translational Sciences (NCATS)
